IL1B secr inh = inhibitors of inflammasome signaling (IL-1 beta secretion); THP-1 LPS/ATP IL-1B secretion, AlphaLISA, 16 h; stronger effect = lower value; activity change, % at 57.5 µM; 360,000 compounds, 4.7% hits; in the data active = activity change below about -50%; inconclusive = mostly about -30% to -49%
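THP-1 cells pretreated 1 hr with compounds (up to 57.5 uM final), then stimulated with LPS (250 ng/mL final) plus ATP (1.25 mM final); secreted IL-1B measured by AlphaLISA after 16 hr, decreased signal indicating inhibition.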
DT40 TDP1 CPT = DT40-hTDP1 cell growth loss with CPT. AID 686979. 420,000 compounds, 12% hits. chicken DT40 Tdp1-/-;hTDP1 cells + 20 nM CPT, ATP luminescence, 48 h. Potency, µM (top dose mostly 46.2 µM), without a hit: top-dose activity change, negative = growth inhibition, hits mostly inhibitors; also: potency is read from the fitted curve at half-maximal effect; nearly all actives have a fitted effect of over 55% in size
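Chicken DT40 Tdp1-/- cells stably complemented with human TDP1 were seeded at 400 cells/well in medium containing 20 nM camptothecin, exposed to pin-transferred compounds, and grown at 37 °C for at least 48 hr. Viability was read as ATP luminescence.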
DT40 TDP1 no CPT = qHTS for Inhibitors of human tyrosyl-DNA phosphodiesterase 1 (TDP1): qHTS in cells in absence of CPT; DT40 Tdp1-/- hTDP1 cells, no CPT, ATP luminescence, 48 h; Potency, µM (doses to about 46.2 µM), for the others: top-dose activity change, negative = growth inhibition, actives largely listed as inhibitors; 420,000 compounds, 15% hits; also: potency is read from the fitted curve at half-maximal effect; nearly all actives have a fitted effect of over 55% in size
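Seeded 400 DT40-hTDP1 cells/well (vehicle DMSO, no 20 nM CPT); pinned compounds; ≥48 hr at 37 °C; CellTiter-Glo luminescence as viability measure.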
Six1-Eya2 inh = blocks human Six1 binding to Eya2; Q15475+O00167; AlphaScreen GST-Six1/His-Eya2 binding, biochemical; stronger effect = lower value; activity change, % (no concentration beside the values); 360,000 compounds, 0.56% hits; in the data active = activity change below about -65%; inconclusive = mostly about -30% to -63%
Target sequence (O00167 whole entry, looked up): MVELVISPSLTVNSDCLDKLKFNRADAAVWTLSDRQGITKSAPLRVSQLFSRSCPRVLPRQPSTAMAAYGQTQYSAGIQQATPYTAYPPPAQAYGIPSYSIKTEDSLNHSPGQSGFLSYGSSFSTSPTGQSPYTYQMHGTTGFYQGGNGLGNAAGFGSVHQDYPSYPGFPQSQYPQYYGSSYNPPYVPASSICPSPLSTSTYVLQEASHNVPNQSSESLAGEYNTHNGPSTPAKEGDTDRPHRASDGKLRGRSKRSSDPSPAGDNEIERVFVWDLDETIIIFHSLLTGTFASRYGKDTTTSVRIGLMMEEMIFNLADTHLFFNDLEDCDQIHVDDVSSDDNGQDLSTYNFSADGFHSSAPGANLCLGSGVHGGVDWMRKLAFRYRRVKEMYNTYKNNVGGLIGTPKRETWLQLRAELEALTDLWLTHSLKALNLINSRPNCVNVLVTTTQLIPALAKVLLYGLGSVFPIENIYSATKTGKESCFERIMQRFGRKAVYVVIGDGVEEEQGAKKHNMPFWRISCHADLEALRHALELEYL
Target sequence (Q15475 whole entry, looked up): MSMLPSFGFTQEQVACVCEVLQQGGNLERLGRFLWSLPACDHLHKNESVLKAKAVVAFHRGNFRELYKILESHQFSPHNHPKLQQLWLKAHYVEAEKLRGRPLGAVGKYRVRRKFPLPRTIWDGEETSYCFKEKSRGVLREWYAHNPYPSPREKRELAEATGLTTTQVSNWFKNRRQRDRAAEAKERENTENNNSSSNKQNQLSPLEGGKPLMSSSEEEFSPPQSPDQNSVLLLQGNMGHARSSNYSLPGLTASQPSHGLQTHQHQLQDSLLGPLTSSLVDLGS
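AlphaScreen with GST-Six1 and His-Eya2 (5X mix: 250 nM and 500 nM), glutathione donor and nickel acceptor beads; buffer 50 mM Tris pH 8.0, 300 mM NaCl, 1 mM TCEP; 1 h at 37 C in the dark.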
CtBP-E1A inh = blocks the CtBP interaction with E1A; AlphaScreen GST-E1A/His-CtBP binding, 1536-well; stronger effect = lower value; activity change, % (no concentration beside the values); 340,000 compounds, 0.49% hits; AID 651724; in the data active = activity change below about -65%; inconclusive = mostly about -30% to -63%
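Steps: dispense buffer (Tris pH 8.0, NaCl 300 mM, TCEP 1 mM, BSA, Tween 20); add 5X protein mix (GST-E1A, His-CtBP, 125 nM each); pin 23 nL compound; 2 h at 37 °C, dark; add 5X beads (50 ug/mL); 1 h; read.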
TDP1 inh = inhibitors of human tyrosyl-DNA phosphodiesterase TDP1 | 350,000 compounds, 0.28% hits | AID 485290 | recombinant TDP1, AlphaScreen DNA substrate cleavage | Potency, µM (titrated, usually from 130 µM), inactives show top-dose activity change, negative = inhibition, hits mostly inhibitors; also: potency is read from the fitted curve at half-maximal effect; nearly all actives have a fitted effect of over 40% in size
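Here, a 5' biotin and 3' phosphotyrosine-FITC DNA oligonucleotide reports Tdp1 activity: intact substrate bridges AlphaScreen beads, while cleavage leaves a 3' phosphate and drops signal. All incubations at room temperature.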
* hit, by the source's call; u = inconclusive; x = not tested or not shown; [ ] = another dose, or the depositor's remark. Compounds with a hit are over-represented: about 18% of the library has one in this group of screens. Unless noted, calls follow the shape of the dose curve; as a rule, active = well fitted curve in the direction sought with a large enough effect; inconclusive = small, poorly fitted or top-dose-only effect, or another doubt; inactive = no such curve, though single readings can be large; an effect the other way counts as inactive or inconclusive. % is scaled to controls: 0 for no effect and ±100 for the full control effect.

SMILES	IL1B secr inh	DT40 TDP1 CPT	DT40 TDP1 no CPT	Six1-Eya2 inh	CtBP-E1A inh	TDP1 inh
O=C(Oc1ccc(F)cc1)c1cccnc1	6	3%	3%	1	x	x
Cc1ccc(OCc2nc3ccccc3n2C(C(=O)NC(C)(C)C)c2ccccc2)cc1 (centres undefined)	-2	u	u	-3	0	x
O=C(N/N=C/c1ccc(O)cc1O)C(=O)N/N=C/c1ccc(O)cc1O	175	u	u	-68*	-92*	x
COc1cc2ccccc2cc1C(=O)Nc1ccc2oc(-c3cc(Br)ccc3Cl)nc2c1	x	u	-20%	x	x	2%[12.3 µM]
COc1ccc(-c2onc(C)c2C)cc1S(=O)(=O)NCc1ccco1	x	u	u	x	x	3%
Oc1cccc2ccc(Nc3ccccn3)nc12	-110*	1.6µM*	3.7µM*	-91*	-100*	14%
N#Cc1c(=O)c2nc(NCCCO)ncc2n2c(=O)c3ccccc3[nH]c12	29	16%	-2%	u	u	4%
Cc1ccc(-n2c(-c3ccccc3)cc(=O)nc2C)cc1	16	-1%	-7%	6	11	1%
O=C1CC2(CCN(C(=O)c3ccc(F)c(F)c3)CC2)Oc2ccccc21	-11	29µM*	u	-1	-2	-7%[0.505 µM]
Cc1ccc(-n2c(C)n[nH]c2=S)cc1C	11	3%	0%	2	7	-1%
COc1cccc2cc(C(=O)NCc3ccco3)c(=O)oc12	-13	-3%	-12%	2	4	-2%
CC1CCn2c(nc3cc(C(=O)NCc4ccc(OC(C)C)cc4)ccc32)C1 (centres undefined)	x	u	23µM*	x	x	0%
CCCn1c(-c2ccc(OC)cc2)nc2ccccc21	-18	2.6µM*	3.7µM*	1	4	0%
CC(C)CN(C(=O)C1CC1)c1c(N)n(Cc2ccccc2)c(=O)[nH]c1=O	3	17%	-4%	9	-3	-6%
Brc1cc(-c2ccccc2)nc(-c2ccccc2)n1	-84*	5%	-16%	52	41	x
C[C@@H](OC(=O)c1[nH]cnc1C(=O)N1CCN(C(=O)OC(C)(C)C)CC1)c1ccccc1	9	u	-18%	12	0	0%
CCOC(=O)c1oc2cc(O)cc(O)c2c(=O)c1OCc1ccccc1	34	18µM*	16µM*	-4	0	x
Cc1ccc(C(C)C)c(OCC(=O)OCC(=O)NC2CC2)c1	6	-20%	-28%	7	7	0%
CCOc1ccc(NC(=O)Nc2ccc3snnc3c2)cc1	x	u	16µM*	x	x	5%
O=C(N/N=C/c1cc(Cl)ccc1O)c1ccc(Br)cc1	47	5.2µM*	5.8µM*	u	u	-14%
CCCCOCCCNC(=O)C[C@@H]1C[C@@]2(C(=O)OCC)CCCC=C2N(Cc2ccc(Cl)cc2Cl)C1=O	-79*	u	18µM*	2	-1	x
O=C(COc1cccc(Br)c1)Nc1ccc(Cl)c(S(=O)(=O)N2CCOCC2)c1	u	21µM*	16µM*	-21	-17	0%
CCN(CC)C(=O)c1csc(COCCO)n1	0	-34%	-17%	4	-2	x
CC(=O)OCC(=O)Nc1ccc(SC(F)F)cc1	-18	u	-9%	-1	0	2%
O=C(c1ccco1)N1CCN(c2ncnc3scc(-c4ccc(Cl)cc4)c23)CC1	52	u	u	-11	-1	x
SMILES	IL1B secr inh	DT40 TDP1 CPT	DT40 TDP1 no CPT	Six1-Eya2 inh	CtBP-E1A inh	TDP1 inh
CCOC(=O)Cn1c(=O)cc(C)c2ccccc21	-10	8.2µM*	12µM*	-3	x	3%
O=C(c1ccccc1Cl)N1N=C(c2ccc(Br)cc2)CC1c1nc2ccccc2[nH]1 (centres undefined)	-67*	u	16µM*	-11	-3	5%
COc1cccc(-c2nc(C=O)cs2)c1	-11	u	u	5	-6	5%
Cc1ccc(S(=O)(=O)c2c(C)nn(C(C)(C)C)c2OC(=O)c2ccc(Br)o2)cc1	-72*	u	u	-5	0	4%
CC1Cc2cc(S(=O)(=O)N3CCN(c4ccccc4F)CC3)ccc2N1C(=O)C1CCC1 (centres undefined)	x	u	-13%	x	x	1%
O=C(OCc1ccccc1)c1cccnc1	x	u	9.4µM*	x	x	x
COc1ccc(C(=O)CC2(O)C(=O)N(Cc3ccccc3Cl)c3ccccc32)cc1 (centres undefined)	x	x	x	x	x	5%
COc1ccccc1-c1csc(Nc2ccc(Oc3ccccc3)cc2)n1	7	18µM*	u	-8	-3	x
O=C(O)CN1CCN(Cc2ccccc2)C1=O	11	-10%	-7%	4	8	9%
CCC1=NN(C(=O)Cc2ccc(OC)cc2)C(O)(C(F)(F)F)C1 (centres undefined)	10	29µM*	21µM*	6	17	-2%
CC(C)(C)C(=O)N1CCN(c2ccnc3cc(Cl)ccc23)CC1	-14	u	u	8	x	1%
COC(=O)[C@@]1(Cc2ccc(OC)cc2)[C@H]2c3cc(C(=O)N(C)C)n(Cc4ccccc4)c3C[C@H]2CN1C(=O)c1ccccc1	x	x	x	x	x	19%
CC(=O)C1=C(S(=O)(=O)c2ccc(C)cc2)CS(=O)(=O)C1	u	3.7µM*	4.6µM*	-14	-2	0%
S=c1nc(C2CC2)[nH]c2ccccc12	24	u	u	-7	-1	-7%
Cc1ccc(NC(=O)C2CCN(S(=O)(=O)c3ccc4[nH]c5c(c4c3)CCCCC5)CC2)cc1	x	13µM*	15µM*	x	x	3%

Bioassay records deposited in PubChem by National Center for Advancing Translational Sciences (NCATS).
